Sampled rows, rich in hits. Any-hit rate of the full collection: about 3%.
TexasRed fluor = alters Texas Red total fluorescence, flagging assay interference; AID 1479; TRb/SRC2 Texas Red total fluorescence interference; Potency, µM (highest dose often 106 µM), for the others: at the highest dose fluorescence change, negative = quenching; 280,000 tested, 0.29% active; active = well fitted curve in either direction with a large enough effect; inconclusive = small, poorly fitted or top-dose-only effect
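Human TRb ligand-binding domain at 0.6 uM with 20 nM Texas Red SRC2 peptide in Tris buffer containing 1 uM T3 and 5% DMSO, incubated with compound 5 h at ambient temperature. Total fluorescence (555/632 nm) calculated as parallel + 2 × perpendicular.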
Tau ThT inhib = tau fibrillization inhibition (ThT binding); P10636; 270,000 tested, 2.1% active; recombinant tau K18 P301L, heparin-induced fibrillization, ThT fluorescence; Potency, µM (top dose mostly 57.4 µM), for inactives: at the highest dose activity, negative = inhibition, hits mostly inhibitors; also: nearly all actives have a fitted effect of over 55% in size
Target sequence (P10636 561-689 P618L limits assumed): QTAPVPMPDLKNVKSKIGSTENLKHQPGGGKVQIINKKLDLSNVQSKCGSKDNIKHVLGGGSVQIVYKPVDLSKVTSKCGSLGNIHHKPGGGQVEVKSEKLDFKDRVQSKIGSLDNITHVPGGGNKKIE
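K18 P301L tau (15 uM + 0.24 uM Alexa 594-tagged), heparin 20 uM, NaOAc pH 7, 6 h 37 C; ThT 30 uM, 1 h RT, ex 450/em 510 nm.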
Tau FP inhib = tau fibrillization inhibition (FP); K18 P301L tau heparin fibrillization, Alexa594 FP, 6 h; 280,000 tested, 0.39% active; Potency, µM (top dose mostly 57.7 µM), for inactives: at the highest dose activity, negative = inhibition, actives largely listed as inhibitors; P10636; also: nearly all actives have a fitted effect of over 55% in size
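FP of Alexa 594-tau after heparin (20 uM) induction. Substrate: human K18 P301L, 15 uM unlabeled, 0.24 uM labeled. Buffer 100 mM sodium acetate pH 7. 6 hr, 37 C.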
TRb-SRC2 inh = disrupts binding of human TR beta to SRC2. P10828. TRbeta-SRC2 peptide binding, fluorescence polarization; receptor liganded with 1 µM T3. Potency, µM (top dose mostly 106 µM), inactives show at the top dose activity change, negative = inhibition, hits mostly inhibitors. 280,000 tested, 0.065% active. AID 1469;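 also: plate controls were bound peptide for no effect and peptide without receptor for full effect; nearly all actives have a fitted effect of over 50% in size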
Target sequence (P10828 whole entry, looked up): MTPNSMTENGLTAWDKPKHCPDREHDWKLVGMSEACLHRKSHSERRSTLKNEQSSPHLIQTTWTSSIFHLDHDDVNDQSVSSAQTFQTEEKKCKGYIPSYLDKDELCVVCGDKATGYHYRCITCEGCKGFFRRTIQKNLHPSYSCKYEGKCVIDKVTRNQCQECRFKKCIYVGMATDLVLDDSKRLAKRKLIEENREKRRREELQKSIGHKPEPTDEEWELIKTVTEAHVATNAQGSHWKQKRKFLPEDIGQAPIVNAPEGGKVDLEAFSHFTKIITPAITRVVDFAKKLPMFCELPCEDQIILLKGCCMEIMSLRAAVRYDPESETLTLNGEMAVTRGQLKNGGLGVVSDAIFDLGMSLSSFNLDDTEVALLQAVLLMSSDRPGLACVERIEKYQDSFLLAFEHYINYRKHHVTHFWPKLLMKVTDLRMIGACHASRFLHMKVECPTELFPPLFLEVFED
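Binding of a 20-amino-acid Texas Red SRC2 peptide (20 nM) to TRb ligand-binding domain (0.6 uM) with agonist T3 at 1 uM was followed by fluorescence polarization after a 5 hr room-temperature incubation.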
Tau fluor cs = counter-screen for tau fibril formation inhibitors. tau K18 P301L (four-repeat tau fragment) Alexa594 fluorescence, heparin fibrillization. Potency, µM (highest dose often 57.7 µM), for inactives: top-dose activity change, negative = decrease. 280,000 tested, 0.93% active. AID 1463; also: nearly all actives have a fitted effect of over 55% in size
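Human K18 P301L tau (15 uM unlabeled plus 0.24 uM Alexa 594-labeled, final) in 100 mM sodium acetate pH 7 was mixed with compound and 20 uM heparin and incubated 6 hr at 37 C.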
* marks the source's active call; other numbers are inactive results; ? = inconclusive; nt = no result shown; [ ] = dose if it differs, or a comment. Unless noted, calls follow the shape of the dose curve; as a rule, active = well fitted curve in the direction sought with a large enough effect; inconclusive = small, poorly fitted or top-dose-only effect, or another doubt; inactive = no such curve, though single readings can be large; an effect the other way counts as inactive or inconclusive. Unless noted, % is scaled to controls: 0 for no effect and ±100 for the full control effect; potency is read from the fitted curve at half-maximal effect.

SMILES	TexasRed fluor	Tau ThT inhib	Tau FP inhib	TRb-SRC2 inh	Tau fluor cs
CC1=NOC(=O)/C1=C\c1ccc(-c2ccc(Cl)cc2Cl)o1	-0.8%	20µM*	-4.8%	-17.5%	?
CSc1nc2ccc(NS(=O)(=O)c3cccc(Cl)c3Cl)cc2s1	1.12µM*[quencher]	4.6%	-10.0%	-8.9%[53 µM]	-4.6%
COC(=O)CSC1=C(C#N)C(c2ccc(C(C)C)cc2)CC(=O)N1 (stereo unspecified)	-1.5%	-6.0%	7.6%	-8.7%	-14.2%
CNc1nc(N/N=C/c2cc3c(cc2[N+](=O)[O-])OCO3)nc(Nc2ccccc2)n1	2.2%	7.08µM*	6.8%	-0.4%	-29.7%
CCCOc1ccc(Oc2nc(NC)nc(N3CCOCC3)n2)nn1	0.4%	7.6%	-10.0%	-2.9%	5.6%
COc1cc(/C=C/c2ccc3cccc([N+](=O)[O-])c3n2)ccc1OCC(=O)O	-14.6%	?	7.1%	-0.9%	-2.9%
CC(CNC(=O)C1CCN(Cc2cc3ccccc3n2Cc2ccccc2)CC1)c1ccccc1 (stereo unspecified)	5.4%	-1.9%	1.8%	-0.4%	-8.6%
N#C/C(=C/c1cccs1)c1nc2ccccc2[nH]1	-0.3%	-14.5%	-4.5%	-2.6%	-4.3%
CCOc1cccc(C=Nc2cc(C)cc(C)c2O)c1O	-9.4%	25.1µM*	?	-5.1%	?
COc1ccc(NC(=O)CC2Oc3ccc(C)cc3NC2=O)cc1Cl (stereo unspecified)	-25.5%	?	?	0.1%	16.6%
CCN(CC)S(=O)(=O)c1ccc(C(=O)NCCSc2c(-c3ccccc3)[nH]c3ccccc23)cc1	-1.3%	-10.2%	-8.0%	-7.9%	4.47µM*[quencher]
CC1CCC(NC(=O)C2(C)Cc3ccccc3C(=O)N2Cc2ccc(F)cc2)CC1 (stereo unspecified)	-0.6%	0.5%	-7.8%	1.1%	-10.6%
N#CC12C(N)=NC3(OCCO3)C1(C#N)C1=C(CCC1)NC2c1ccccc1 (stereo unspecified)	1.0%	?	-4.2%	3.9%	-11.9%
CCC(=O)N1CCc2cc(S(=O)(=O)NC(C(=O)NCCc3ccc(OC)c(OC)c3)C(C)C)ccc21 (stereo unspecified)	-1.0%	0.3%	-7.8%	-6.1%	0.8%
N#Cc1ccc(-c2ccco2)nc1SCC(=O)c1ccc(Cl)cc1	-9.7%	5.01µM*	-3.7%	-6.1%	?
Cc1nc(-c2cccc(NC(=O)c3cccs3)c2)cs1	2.5%	?	-3.2%	-12.6%	-18.5%
Cc1ccc(Nc2n[nH]c(C)c2[N+](=O)[O-])cc1	-18.4%	?	-1.7%	2.0%	-18.0%
O=C1C=CC(=O)c2c(O)c(Cl)c(Cl)c(O)c21	?	?	6.0%	-5.6%	3.3%
COc1ccc(-c2cc(C(F)(F)F)nc(SCCC(=O)Nc3cccc(O)c3)n2)cc1	4.6%	2.1%	14.1µM*	2.6%	?
COc1ccc(Sc2ccc(/C=C3\C(=O)NN(c4ccccc4)C3=O)o2)cc1	-14.6%	10µM*	?	-4.6%	?
c1ccc(Nc2cccc(Nc3ccccc3)c2)cc1	0.5%	?	-1.2%	3.5%	11.2µM*[quencher]
O=C(Nc1ccccc1)Nc1ccc(Cl)c([N+](=O)[O-])c1	0.7%	?	?	-7.0%	11.2µM*[quencher]
CC(/C=C/C=C(\C)C(=O)O[C@@H]1O[C@H](CO[C@@H]2O[C@H](CO)[C@@H](O)[C@H](O)[C@H]2O)[C@@H](O)[C@H](O)[C@H]1O)=C\C=C\C=C(C)\C=C\C=C(/C)C(=O)O[C@@H]1O[C@H](CO[C@@H]2O[C@H](CO)[C@@H](O)[C@H](O)[C@H]2O)[C@@H](O)[C@H](O)[C@H]1O	0.3%	nt	nt	-2.4%	nt
COc1ccc(-n2c(C)cc(/C=C/c3nc(O)c([N+](=O)[O-])c(=O)[nH]3)c2C)cc1	-4.8%	15.8µM*	1.7%	0.0%	-6.9%
Fc1ccc(/C=N/NC2=Nc3cccc4cccc2c34)cc1	-1.7%	2.24µM*	6.2%	9.4%	?
SMILES	TexasRed fluor	Tau ThT inhib	Tau FP inhib	TRb-SRC2 inh	Tau fluor cs
Cn1c(=O)c(N)c2c3c(c(Br)ccc31)C(=O)c1ccccc1-2	3.6%	14.1µM*	-12.8%	-5.0%	?
Cc1ccc(N=Cc2nc(/C=C/c3cccc([N+](=O)[O-])c3)oc2O)cc1	-0.4%	1.41µM*	12.0%	-3.1%	-15.7%
COc1ccc(C2N(c3ccc(C)cc3)CCN2c2ccc(C)cc2)cc1O	-0.9%	?	11.9%	5.0%	25.1µM*[quencher]
COc1cccc(N=Nc2c(N)[nH]n3c(=O)c4c(nc23)CCCC4)c1	-1.6%	1.41µM*	3.2%	-0.5%	?
CC(=O)c1ccc(N2C(=O)N(Cc3cccc(C(F)(F)F)c3)c3ccccc3S2(=O)=O)cc1	-0.7%	9.0%	-15.2%	2.1%	-27.9%
COCCNC(=O)c1c(NC(=O)Cc2coc3cc(C)ccc23)sc2c1CCCC2	1.2%	-13.3%	-0.4%	2.0%	-24.0%
C=CCNc1nc(-c2sc(NC(C)=O)nc2C)cs1	-2.2%	?	-7.6%	-2.8%	-27.4%
COC(=O)c1ccccc1NC(=O)CN1CCN(c2ccccn2)CC1	1.0%	-1.7%	-10.0%	-1.0%	-3.5%
Cc1ccc(NC(=S)N=Nc2c(O)[nH]c3ccccc23)cc1	-2.0%	?	?	-0.9%	?
O=C1c2ccccc2C(=O)c2c1cccc2N1CCCC1	0.3%	14.1µM*	?	7.2%	?
COC(=O)c1cc(OC)c(OC)c(OC)c1NC(=O)c1cc(=O)n(C)c(=O)n1C	?	-6.9%	2.5%	-7.7%	-8.8%
O=C(Nc1ccc(Nc2ccccc2)cc1)c1ccc(Br)o1	-4.7%	8.91µM*	?	-15.2%	14.1µM*[quencher]
COc1cccc(C(=O)n2nc(-c3ccco3)nc2NCc2cccs2)c1	-9.9%	?	-5.0%	3.5%	?
O=C1C(Cl)=C(Nc2ccc(O)cc2)C(=O)c2ccccc21	-14.4%	2µM*	3.55µM*	-4.4%	2µM*[quencher]
c1ccc2c(c1)Cc1ccccc1-2	-3.4%[201 µM]	nt	nt	0.4%[201 µM]	nt
Fc1ccc(Br)cc1	1.0%[201 µM]	nt	nt	-3.8%[201 µM]	nt
COC(=O)CN1C(=O)S/C(=C/c2ccc(N3CCCCC3)o2)C1=O	18.7%	25.1µM*	?	-7.8%	-24.1%
CCOc1ccc(OCC)c(NC(=O)Nc2ccc3c(c2)N(C)C(=O)CS3)c1	-2.0%	-17.9%	4.9%	13.8%	8.91µM*[quencher]
Cc1ccc(NC2=C(N3CCOCC3)C(=O)c3ccccc3C2=O)cc1	-1.4%	?	?	9.9%	?
O=C1c2ccccc2-c2onc3ccc(NCc4ccco4)c1c23	44.7µM*[fluorescent]	3.16µM*	25.1µM*	35.5µM*	4.47µM*[quencher]
CC1(C)CC(=O)C2=C(C1)N(c1cccnc1)C(N)=C(C#N)C2c1cccs1 (stereo unspecified)	-6.5%	20µM*	?	-5.7%	-19.6%

High-throughput results from PubChem BioAssay.
